ERG-DNA inh = qHTS for Small Molecule Inhibitors of the ERG Ets/DNA interaction | Transcriptional regulator ERG (Homo sapiens), P11308 | fluorescence polarization, His-ERG Ets domain / labelled DNA | Potency, µM (titrated, usually from 76.9 µM), usual class: inhibitors | hit rate 0.028% among 370,000; active = well fitted inhibition curve with a large enough effect in the polarisation, with a control signal flat; inconclusive = small, poorly fitted or top-dose-only effect, or effect the other way, or a change in a side signal; inactive = no such curve, though single readings can be large or run the other way; the % refers to the polarisation;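 also: polarization taken with two DNA probes labelled with fluorescein and Texas red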
Target sequence (P11308 whole entry, looked up, the tested form may be a part): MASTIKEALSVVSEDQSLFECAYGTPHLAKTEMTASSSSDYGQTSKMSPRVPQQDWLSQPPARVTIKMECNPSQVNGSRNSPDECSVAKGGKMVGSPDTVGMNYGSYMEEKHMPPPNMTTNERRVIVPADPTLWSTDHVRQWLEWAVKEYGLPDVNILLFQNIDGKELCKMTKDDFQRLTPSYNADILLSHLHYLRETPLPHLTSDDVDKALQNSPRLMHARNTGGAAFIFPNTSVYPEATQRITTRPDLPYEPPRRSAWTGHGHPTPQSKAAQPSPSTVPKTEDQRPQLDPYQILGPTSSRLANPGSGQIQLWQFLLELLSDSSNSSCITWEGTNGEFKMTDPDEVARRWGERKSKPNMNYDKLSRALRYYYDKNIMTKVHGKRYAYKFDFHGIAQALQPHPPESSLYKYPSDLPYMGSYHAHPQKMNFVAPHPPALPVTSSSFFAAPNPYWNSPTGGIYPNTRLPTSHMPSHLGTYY
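His-tagged ERG Ets domain (1 uM in the protein solution; 300mM KCl, 50mM Tris-HCl, 1mM EDTA, 1mM DTT, pH 7.5) received compound, then a probe mix of 5 nM fluorescein-DNA and 100nM Texas-615-DNA. Fluorescence polarization was read for both dyes.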
D3 antag = qHTS of D3 Dopamine Receptor Antagonist: qHTS | D(3) dopamine receptor (Homo sapiens), P35462 | D3R cells, DiscoveRx beta-arrestin luminescence, antagonist mode; hits give low values | max response, negative = inhibition, % | hit rate 2.5% among 360,000 | AID 652054, 2013; in the data active = max response below about -50%; inconclusive = no clear call, values can overlap the other calls
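Cells plated overnight at 1500 cells/well, then exposed to library compounds with dopamine controls for 90 minutes at 37 degrees C. DiscoveRx reagent added for 30–60 minutes at room temperature; luminescence read, quantitative HTS format.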
D1 ag = Allosteric Agonists of the Human D1 Dopamine Receptor: qHTS. hit rate 1% among 360,000. HEK293 T-REx D1 cells, calcium flux, agonist mode. activation, % at 2 µM; in the data active = activation above about 30%
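Inducible HEK293 T-REx D1 cells, force-coupled to calcium signalling, were plated at 4000 cells/well with tetracycline and held overnight at 30 C. After no-wash calcium dye loading, compound-evoked calcium rise over 180 s flagged agonists.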
D1 potentiator = Potentiators of Human D1 Dopamine Receptor: qHTS. D(1A) dopamine receptor (Homo sapiens), P21728. HEK293 TREx D1 cells, calcium flux, dopamine EC20 potentiation. potentiation, % at 10 µM. hit rate 0.036% among 360,000. AID 504651, 2011; in the data active = potentiation above about 30%
D1 antagonist = Antagonist of Human D 1 Dopamine Receptor: qHTS; D(1A) dopamine receptor (Homo sapiens), P21728; HEK293 TREx D1 cells, calcium flux, dopamine EC80; hits give low values; activity change, negative = inhibition, % at 10 µM; hit rate 3.2% among 360,000; AID 504652, 2011; in the data active = activity change below about -30%
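Allosteric or orthosteric antagonism assessed as attenuation of the calcium response to EC80 dopamine, added 180 s after compound, in induced HEK293 Trex D1 cells loaded with no-wash calcium dye.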
DRD3 agonist = qHTS of D3 Dopamine Receptor Agonist: qHTS. D(3) dopamine receptor (Homo sapiens), P35462. D3R DiscoveRx beta-arrestin cells, luminescence, 90 min. max activation, %. hit rate 0.58% among 410,000. AID 652048, 2013; in the data active = max activation above about 30%
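Cells at 1500/well, incubated overnight, then treated with pinned compounds (dopamine as control) for 90 min at 37 degrees C. DiscoveRx reagent added for 30 - 60 minutes at room temperature; luminescence read.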
Large screens that a line does not name were inactive. Shown are actives, neighbours in structure and some others; about 6.1% of the full set was active somewhere.

Cc1ccc(/C=[N+](/[O-])C2SC(=S)N(C)C2(C)C)cc1 (stereo not given)	none
CN1CCN(C(c2ccccc2Cl)c2sc3nc(-c4ccco4)nn3c2O)CC1 (stereo not given)	none (no result: D3 antag, D1 antagonist)
CCn1cc([N+](=O)[O-])c(C(=O)Nc2ccc3c(c2)OCCO3)n1	D1 antagonist -75 (no result: ERG-DNA inh)
CCOC(=O)Cn1c(=O)c2c(nc3n2CCCN3Cc2ccccc2)n(C)c1=O	none
Nc1sc(-c2ccccc2)cc1C(=O)N1CCNCC1	D3 antag -54 (no result: ERG-DNA inh, D1 ag, D1 potentiator, D1 antagonist)
CCC1CCc2c(sc(NC(=O)C3CC=CCC3C(=O)O)c2C#N)C1 (stereo not given)	DRD3 agonist 33
COC(=O)c1ccc(C2/C(=C(/O)c3ccc4c(c3)CC(C)O4)C(=O)C(=O)N2Cc2cccnc2)cc1 (stereo not given)	none
COCCn1c(SCC(=O)c2ccc(Cl)cc2)nnc1C(C)C	D3 antag -70
C/C(=N\NC(=O)c1ccc2c(c1)OCO2)c1ccc2c(c1)OCO2	D3 antag -55
CCCn1c(=N)n(CC(O)COc2cccc(C)c2)c2ccccc21 (stereo not given)	D1 ag 44.2
Fc1ccc(N2CCN(C3CCC(c4ccccc4)CC3)CC2)cc1 (stereo not given)	D3 antag -82
COc1cccc(CC(=O)N2CCN(c3ccccc3[N+](=O)[O-])CC2)c1	D1 antagonist -40
CCOC(=O)c1c(NC(=O)CSc2nc3ccc(C)cc3[nH]2)sc2c1CC(C)(C)NC2(C)C	D3 antag inconclusive, D1 ag 48
COc1ccc(CN2CCN(Cc3c[nH]c4ccccc34)CC2CCO)c(F)c1 (stereo not given)	D1 antagonist -36
CC(=O)Nc1ccc(NC(=O)C(C)OC(=O)c2ccccc2Sc2ccccc2C#N)cc1 (stereo not given)	none
Cc1ccc(C)c(N2CCN(C(=O)Cn3c(=O)oc4cc(S(=O)(=O)N5CCCC5)ccc43)CC2)c1	none
O=C(O)c1cc(Cl)ccc1-c1ccc(/C=C/c2cc(C(F)(F)F)[nH]c(=O)n2)o1	D1 ag 97
COC(=O)CNC(=O)CCc1nnc(C2(c3ccc(Cl)cc3)CCC2)o1	none
CCOc1ccc(OCC(=O)c2c(O)c3ccccc3oc2=O)cc1	none
Cc1c(C(=O)N(Cc2ccco2)Cc2cccs2)oc2ccccc12	none (no result: D1 potentiator)
O=C(Nc1ccccc1)N1CCN(Cc2ccc(Cl)cc2)CC1	none
Cc1oc(-c2cccc(Cl)c2)nc1CSc1nc2c(c(=O)[nH]1)CCC2	none
CC(C)COC(=O)c1nnsc1NC(=O)Nc1ccccc1	none (no result: ERG-DNA inh)
O=C(O)CCc1[nH]c2ccccc2c1Sc1ccccc1	D3 antag -67
CCCNC(=O)NC(=O)CN1C(=O)NC(C)(c2ccc3ccccc3c2)C1=O (stereo not given)	DRD3 agonist 35
COc1cccc(NC(=O)CNCc2ccccc2)c1	none
COc1ccccc1C(=O)Nc1ccc2nc(SCC(=O)N3CCCc4ccccc43)sc2c1	none (no result: D3 antag)
C[C@H](CO)N1C[C@H](C)[C@@H](CN(C)CC2CCCCC2)Oc2c(NC(=O)C3CC3)cccc2C1=O	none (no result: D1 ag, D1 potentiator, D1 antagonist)
O=C(/C=C/c1c(Cl)nc2ccccn12)N1CCCCC1	none
CC1(C(=O)CSc2ncn[nH]2)CCC(=O)O1 (stereo not given)	D1 antagonist -43 (no result: ERG-DNA inh, D3 antag, DRD3 agonist)
COc1cc(C#Cc2ccc3cc(C(C)(C)O)oc(=O)c3c2)cc(OC)c1	DRD3 agonist 31.1 (no result: D1 antagonist)
CCCCCc1cc(O)c2c(C)cc(=O)oc2c1	D1 ag 107.5
Cc1ccccc1N1CCN(CCN2C(=O)CC(=C3c4ccccc4-c4ccccc43)C2=O)CC1	D3 antag -64.9 (no result: D1 ag, D1 potentiator, D1 antagonist)
Cc1ccc(C)c2sc(NC(=O)c3ccc(N4CCCCC4)c([N+](=O)[O-])c3)nc12	D3 antag -59
N=C1SC(c2ccccc2)C(=O)N1c1ncc(Cc2ccccc2)s1 (stereo not given)	D3 antag -56.2
Cc1ccc(Cl)cc1N1CCN(S(=O)(=O)c2ccc3c(c2)CC(C)N3C(=O)C2CCC2)CC1 (stereo not given)	none (no result: D3 antag)
CN1C2CCC1/C(=C\c1ccc(F)cc1)C(=O)/C2=C/c1ccc(F)cc1	D3 antag inconclusive
O=c1oc2cc(O)ccc2cc1-c1nnc(Nc2ccccc2F)s1	D1 ag 405 (no result: D3 antag)
CC(=O)Nc1ccc(NC(=O)c2nc(S(=O)(=O)Cc3ccc(F)cc3)ncc2Cl)cc1	none (no result: D3 antag)
CCOc1ccc(NC(=O)CN2C(=O)COc3ccc(Cl)cc32)cc1	D1 antagonist -59
COc1ccc(OC)c(C2=CC(=O)C[C@H](c3ccc4c(c3)OCO4)C2)c1	none (no result: D1 antagonist)
CC1CC(=O)Nc2ccccc2N1S(=O)(=O)c1cccc(F)c1 (stereo not given)	none
N#Cc1c2ccc([N+](=O)[O-])cc2[n+]([O-])n1-c1ccccc1	D1 antagonist -61.3 (no result: ERG-DNA inh, D3 antag, DRD3 agonist)
Cc1cccc(CN(C(=S)Nc2c(C)cccc2C)c2cccnc2)c1	D1 antagonist -33
Cc1cc(O)c(C(=O)/C=C/c2cccc([N+](=O)[O-])c2)c(=O)o1	none
COc1ccc(Nc2nc(-c3sc(C)nc3C)cs2)c(OC)c1	D1 antagonist -43
COc1ccc(CNC(=O)c2cc3cc(C)ccc3n2C)cc1	none (no result: D3 antag)
Cn1c(SCC(=O)N2c3ccccc3Sc3ccccc32)nc2ccccc21	none
CCOc1ccc(NC(=O)CSc2nnc(Cn3cnc([N+](=O)[O-])n3)n2CC)cc1	D1 antagonist -37.5
CCCNC(=O)C1(C)CCCN(Cc2csc(-c3ccccc3)n2)C1 (stereo not given)	D3 antag -66, DRD3 agonist 45 (no result: ERG-DNA inh, D1 ag, D1 potentiator, D1 antagonist)
Cc1onc(-c2c(F)cccc2Cl)c1C(=O)Nc1c(C)n(C)n(-c2ccccc2)c1=O	none (no result: ERG-DNA inh)
CN(c1ccc(C(=O)N2CCN(c3ccccc3F)CC2)cc1)S(=O)(=O)c1ccccc1	none (no result: D1 potentiator)
O=C(CCN1CCCCC1)c1ccccc1	none
Cc1ccc(C(C(=O)NC2CCCC2)N(Cc2ccco2)C(=O)CCC(=O)Nc2cc(C)on2)cc1 (stereo not given)	D1 antagonist -32

High-throughput results as filed in PubChem BioAssay.
